This is a sample that favours compounds with a hit; in the whole collection about 2% have one here.
PME-1 inh – PME-1 (human) inhibition; recombinant PME-1, FP-Rh probe fluorescence polarization; Q9Y570; 0.53% of 320,000 active; inhibition, % at 5.9 µM;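 active means inhibition above the campaign mean of all compounds plus 3 SD, cut at about 26% in these data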;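 further: competitive labeling of PME-1 active site by serine hydrolase directed probe; 0% = PME-1 with DMSO and 100% = wells lacking PME-1 enzyme; inhibitors block probe labeling so polarization falls and inhibition rises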
GSTO1 counter – GSTO1 inhibition, counter-screen for RBBP9 inhibitors | recombinant GSTO1, activity-based probe fluorescence polarization | inhibition, % at 5.96 µM | 1.1% of 300,000 active | AID 1974;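 active means inhibition above the campaign mean inhibition plus 3 SD, cut at about 35% in these data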;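 further: 0% = GSTO1-1 with DMSO and 100% = wells lacking GSTO1-1 enzyme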
LYPLA2 counter – blocks human lysophospholipase 2, a PME1 counter-screen | O95372 | recombinant LYPLA2, FP-Rh probe fluorescence polarization | inhibition, % at 5.9 µM | 0.38% of 320,000 active;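 active means inhibition above the screen-wide mean plus 3 SD, limit set per campaign, cut at about 26% in these data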;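 further: 0% = LYPLA2 with DMSO and 100% = wells lacking LYPLA2 enzyme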
Target sequence (O95372 whole entry, looked up): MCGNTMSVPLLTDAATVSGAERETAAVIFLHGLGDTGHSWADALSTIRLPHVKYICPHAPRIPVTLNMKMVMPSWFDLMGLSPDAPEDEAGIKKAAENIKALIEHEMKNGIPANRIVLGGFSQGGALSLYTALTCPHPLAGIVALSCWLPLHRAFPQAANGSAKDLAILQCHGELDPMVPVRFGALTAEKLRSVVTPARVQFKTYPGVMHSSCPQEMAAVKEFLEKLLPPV
LYPLA1 counter – blocks human lysophospholipase 1, a PME1 counter-screen. O75608. recombinant LYPLA1, FP-Rh probe fluorescence polarization. inhibition, % at 5.9 µM. 0.16% of 320,000 active. AID 2174;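 active means inhibition above the mean of all tested compounds plus 3 SD, set per campaign, cut at about 14% in these data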;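 further: inhibitors block serine hydrolase probe labeling of LYPLA1 so polarization falls; 0% = enzyme with DMSO and 100% = wells lacking LYPLA1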
Target sequence (O75608 whole entry, looked up): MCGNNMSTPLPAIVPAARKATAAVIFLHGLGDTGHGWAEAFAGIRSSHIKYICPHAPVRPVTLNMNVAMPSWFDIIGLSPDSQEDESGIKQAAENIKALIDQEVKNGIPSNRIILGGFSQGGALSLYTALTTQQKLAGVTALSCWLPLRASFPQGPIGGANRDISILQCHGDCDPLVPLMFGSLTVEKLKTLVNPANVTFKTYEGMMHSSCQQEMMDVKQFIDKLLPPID
Fam108B inh – counter-screen for RBBP9 inhibitors: inhibitors of mouse Fam108B | recombinant Fam108B, FP-Rh probe fluorescence polarization | inhibition, % at 9.51 µM | 0.33% of 300,000 active | AID 1947;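 active means inhibition above the screen mean inhibition plus 3 SD, computed separately per campaign, cut at about 18% in these data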;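 further: inhibitors lower polarization as less probe binds the enzyme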
PREPL inhibitor – inhibitors of human prolyl oligopeptidase-like enzyme PREPL; recombinant PREPL, fluorescence polarization activity-based probe; inhibition, % at 5.96 µM; 0.68% of 320,000 active; in the data active means inhibition above about 43%;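 further: 0% = enzyme with DMSO and 100% = wells lacking enzyme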
* hit, by the source's call; · = no result shown.

SMILES | PME-1 inh | GSTO1 counter | LYPLA2 counter | LYPLA1 counter | Fam108B inh | PREPL inhibitor
C=CCn1c(SCC(=O)c2ccc(Br)cc2)nnc1C(CC(C)C)NC(=O)c1cccs1 (centres undefined) | 0 | 36* | 0 | -4 | -5 | 13
COc1ccc(/C=N/n2cnnc2)cc1COc1ccccn1 | 0 | -3 | 1 | 0 | 4 | 3
C#CCOCCOCCOCCNc1nc(N2CCN(C(=O)Cn3cc(CC(C)O)nn3)CC2)nc(N2CCN(C(=O)[C@H](CCCCN)n3cc(CCC(=O)O)nn3)CC2)n1 (some centres undefined) | 5 | 4 | 2 | 4 | 3 | 0
COc1cccc(/C=N/Nc2nc3ccccc3n3cnnc23)c1O | 29* | 0 | -3 | -3 | 11 | 41
Cc1ccc(NC(=O)C(=O)NCCCN2CCOCC2)c(C)c1 | -5 | 9 | 12 | 5 | 1 | 12
CC1(C)CC(=O)C2=C(C1)OC(N)=C(C#N)C2C#Cc1ccccc1 (centres undefined) | 1 | 35* | 4 | 2 | 1 | 0
NC(=S)Nc1cccc2cccnc12 | 0 | 26 | 9 | 2 | 3 | 16
CCC(C)(C)C1CCc2c(sc(NC(=O)c3ccccc3C(=O)O)c2C#N)C1 (centres undefined) | 27* | -34 | 4 | 2 | -2 | 13
COCCNC(=O)C(c1ccncc1)N(Cc1ccccc1)C(=O)Cn1nnc2ccccc21 (centres undefined) | 0 | 1 | -2 | -1 | 3 | -5
COc1cc(C2OC(=O)C3C(c4ccc(OC(C)=O)c(OC)c4)OC(=O)C23)ccc1OC(C)=O (centres undefined) | -2 | 15 | 6 | 1 | -2 | 10
Cc1ccc2c(c1)C1C=CCC1C(C(=O)O)N2 (centres undefined) | 14 | 54* | 5 | -8 | 46* | 22
CCOc1ccc(/C=N/n2c(COc3ccccc3)n[nH]c2=S)cc1OC | -3 | 8 | 5 | 2 | 7 | -12
Oc1ccc(O)c(Cc2nc3ccccc3s2)c1 | -1 | 61* | -2 | -1 | 1 | 18
CCOC(=O)c1ccc(Oc2coc3cc(O)ccc3c2=O)cc1 | -6 | 2 | -4 | 0 | -6 | 18
CC(C)Cc1nnc(NC(=O)CSc2nc(N)cc(=O)[nH]2)s1 | -1 | 47* | -3 | 1 | -2 | 0
Cc1cc(O)c(C=O)c2c1C(=O)Oc1c(CO)c(O)c3c(c1O2)C(O)OC3=O (centres undefined) | 8 | 9 | 2 | -4 | 12 | 45*
COC(=O)c1c(-c2cccnc2)csc1NC(=O)c1ccc2c(c1)OCO2 | -1 | 3 | -4 | -2 | -3 | 6
CCOC(=O)C1=C(C)Nc2nc3ccccc3n2C1c1ccc(O)cc1 (centres undefined) | 0 | 4 | 2 | 1 | -4 | 10
CC1=C(C(=O)OCC(C)C)C2(O)C(=O)c3ccccc3C2(O)N1 (centres undefined) | 6 | 68* | 2 | -4 | 0 | -3
CC(C)c1ccc(N(CC(=O)N2CCN(Cc3ccccc3)CC2)S(C)(=O)=O)cc1 | -1 | -1 | -5 | 0 | 2 | 9
O=C(Nc1c[nH]c(=O)[nH]c1=O)c1cc([N+](=O)[O-])cc([N+](=O)[O-])c1 | -8 | 1 | 1 | -5 | -5 | 7
O=C(Nc1ccc(OC(F)F)cc1)c1cc(S(=O)(=O)N2CCCCC2)ccc1N1CCOCC1 | -2 | · | 5 | -3 | · | 5
Cc1ccc(NC(=O)CN2C(=O)S/C(=C\c3ccc(-c4cccc(C(=O)O)c4C)o3)C2=O)cc1 | -6 | 1 | 2 | -4 | -9 | 6
CC(=O)c1ccc(NC(=O)CSc2nnc(-c3ccco3)c(-c3ccco3)n2)cc1 | -2 | 35* | 5 | -4 | 10 | -1
CCOc1ccc(NC(=O)CCC(=O)NNC(=O)c2ccc(Br)o2)cc1 | 3 | 2 | 8 | 2 | 0 | 0
SMILES | PME-1 inh | GSTO1 counter | LYPLA2 counter | LYPLA1 counter | Fam108B inh | PREPL inhibitor
c1ccc(-c2nn3c(C4CCCCC4)nnc3s2)nc1 | -1 | -7 | 7 | 3 | 1 | 9
CC(C)(C)n1nnnc1C(c1cccs1)N(Cc1cccnc1)Cc1ccco1 (centres undefined) | 30* | 3 | 1 | -3 | -1 | 6
O=C(CSc1n[nH]c(=O)n1-c1ccccc1)N1CCOCC1 | 2 | -5 | 3 | 4 | -4 | 14
CCc1nnc(NC(=O)CSc2nc3c(C)cccc3[nH]2)s1 | -3 | 36* | 0 | -1 | 4 | 5
COc1ccc(NC(=O)Nc2nnc(N3CCCCC3C)s2)cc1OC (centres undefined) | 50* | 7 | 1 | -3 | 4 | 15
N#CCCN1CCN(Cn2c3ccccc3c3ccccc32)CC1 | -6 | -6 | -7 | -3 | -1 | 7
O=c1oc2cc(O)ccc2s1 | 4 | 53* | -1 | 1 | 0 | -4
O=C1N/C(=C\c2ccsc2)C(=O)N1Cc1ccc(F)cc1 | -5 | -5 | -2 | 5 | -2 | -15
N#Cc1c(N)n(CCOC(=O)c2cccc([N+](=O)[O-])c2)c2nc3ccccc3nc12 | 31* | 20 | -1 | -1 | 0 | 5
O=C1c2cccc3c(N4CCCCC4)ccc(c23)C(=O)N1c1cccc(O)c1 | 27* | -18 | -28 | -22 | -22 | -1
O=C(CCl)N1c2ccccc2OCC1c1ccccc1 (centres undefined) | -1 | 64* | 3 | 2 | 2 | 4
O=C(c1ccc2oc(CCCc3ccccc3)nc2c1)N1CCCC(CCCO)C1 (centres undefined) | 42* | -1 | 17 | 6 | 1 | 17
Fc1cccc(NCCc2c[nH]c3ccccc23)n1 | 0 | -2 | -9 | -2 | 3 | -4
Cc1cc(SC#N)cc(C)c1NC(=O)CCl | -8 | 66* | -5 | 4 | 0 | 0
Cc1ccc2c(=O)c(C(=O)NCc3cccs3)c[nH]c2c1 | -2 | -2 | 5 | 1 | -2 | 74*
CCOc1ccc(S(=O)(=O)N2CCN(C(=O)c3ccncc3)CC2)cc1 | -6 | 8 | 4 | -3 | -3 | 20
O=C(CSc1nncn1-c1ccccc1F)NC1CC1 | · | · | · | · | · | 14
CC(C)CN(C(=O)CCC(=O)OCc1ccc(Cl)cc1Cl)c1c(N)n(CC(C)C)c(=O)[nH]c1=O | 1 | -4 | -2 | -2 | 3 | 1
CCCCN(C1CCS(=O)(=O)C1)S(=O)(=O)c1cc(C)ccc1C (centres undefined) | 2 | -11 | 0 | 1 | -3 | 4
O=C(CSc1nnc(-c2ccco2)o1)c1ccccc1 | 7 | 18 | 1 | -1 | -2 | 11
C/C(=N\NC(=O)c1ccc(Br)cc1)C1C(=O)c2ccccc2C1=O | 10 | -8 | 1 | 18* | 16 | 5
Cc1ccc(N2C(=O)C(F)(F)C2c2ccccc2)cc1 (centres undefined) | -3 | 12 | 2 | 1 | -2 | 0
CCc1cccc(NS(=O)(=O)c2ccc3c(c2)NC(=O)CO3)c1 | 6 | 37* | 3 | 2 | 3 | 6
